Reference: article PMC7862700, “An all-to-all approach to the identification of sequence-specific readers for epigenetic DNA modifications on cytosine”

Tests used:
Assay in all cases: DAPPL (digital affinity profiling via proximity ligation, sequencing); 10 mM Tris-HCl pH 7.5, 50 mM NaCl, 1 mM DTT, 4% glycerol, room temperature, 30 min; GST-TFs on glutathione beads, 16-mer random dsDNA library, 0.1% formaldehyde crosslink after washing; high values mean tight binding
FEV = molecular target: T1, FEV (Homo sapiens, UniProt Q99581 1-238); details: protein: recombinant; tags: N-terminal GST; dsDNA, one strand shown
T1 sequence: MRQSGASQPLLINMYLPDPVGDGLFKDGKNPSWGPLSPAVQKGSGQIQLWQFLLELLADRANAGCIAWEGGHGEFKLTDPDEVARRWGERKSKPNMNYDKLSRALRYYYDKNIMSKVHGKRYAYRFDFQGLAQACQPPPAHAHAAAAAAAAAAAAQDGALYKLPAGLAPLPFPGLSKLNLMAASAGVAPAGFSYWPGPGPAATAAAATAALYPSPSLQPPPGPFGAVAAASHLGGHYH
In short: (§1)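 Human transcription factors were made in yeast as GST fusions, captured on glutathione beads and barcoded with DNA. With a tag-only sample included, the pool was incubated with 200 nmole of a random double-stranded 16-mer DNA library in Tris/NaCl/DTT/glycerol buffer at room temperature for 30 min, then crosslinked with 0.1% formaldehyde after washing, ligated by proximity, amplified and sequenced. For binding signal, each hexamer's read frequency for a factor is divided by its frequency for the tag-only sample.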

ETV5 = ETV5 (Homo sapiens, UniProt P41161 1-510); details: protein: recombinant; tags: N-terminal GST; dsDNA, one strand shown
In short: as §1

HSF1 = HSF1 (Homo sapiens, UniProt Q00613 1-529); details: protein: recombinant; tags: N-terminal GST; chain copies: 3; dsDNA, one strand shown
In short: as §1

SPIC = molecular target: T2, SPIC (Homo sapiens, UniProt Q8N5J4 1-248); details: protein: recombinant; tags: N-terminal GST; dsDNA, one strand shown
T2 sequence: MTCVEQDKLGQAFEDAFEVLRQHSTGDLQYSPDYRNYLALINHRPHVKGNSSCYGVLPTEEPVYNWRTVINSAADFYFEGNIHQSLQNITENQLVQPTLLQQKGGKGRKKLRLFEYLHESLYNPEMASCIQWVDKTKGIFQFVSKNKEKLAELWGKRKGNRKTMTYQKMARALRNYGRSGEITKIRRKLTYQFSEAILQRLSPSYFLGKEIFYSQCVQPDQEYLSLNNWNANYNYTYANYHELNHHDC
In short: as §1

ELF4 = ELF4 (Homo sapiens, UniProt Q99607 1-663); details: protein: recombinant; tags: N-terminal GST; dsDNA, one strand shown
In short: as §1

ELK4 = molecular target: T3, ELK4 (Homo sapiens, UniProt P28324-2 1-405); details: protein: recombinant; tags: N-terminal GST; dsDNA, one strand shown
T3 sequence: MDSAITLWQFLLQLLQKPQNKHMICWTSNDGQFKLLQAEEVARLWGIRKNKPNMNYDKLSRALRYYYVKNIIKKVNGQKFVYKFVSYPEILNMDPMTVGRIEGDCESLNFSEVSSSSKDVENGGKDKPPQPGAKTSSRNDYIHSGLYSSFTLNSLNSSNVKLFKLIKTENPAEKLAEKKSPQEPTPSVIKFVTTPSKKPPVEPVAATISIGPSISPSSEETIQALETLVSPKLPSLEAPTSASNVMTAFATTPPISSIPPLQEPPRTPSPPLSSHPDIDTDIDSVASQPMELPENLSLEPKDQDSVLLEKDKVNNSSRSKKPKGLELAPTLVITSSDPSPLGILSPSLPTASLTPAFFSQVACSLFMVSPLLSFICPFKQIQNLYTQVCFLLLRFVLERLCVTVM
In short: as §1

ETV2 = molecular target: T4, ETV2 (Homo sapiens, UniProt O00321 1-342); details: protein: recombinant; tags: N-terminal GST; dsDNA, one strand shown
T4 sequence: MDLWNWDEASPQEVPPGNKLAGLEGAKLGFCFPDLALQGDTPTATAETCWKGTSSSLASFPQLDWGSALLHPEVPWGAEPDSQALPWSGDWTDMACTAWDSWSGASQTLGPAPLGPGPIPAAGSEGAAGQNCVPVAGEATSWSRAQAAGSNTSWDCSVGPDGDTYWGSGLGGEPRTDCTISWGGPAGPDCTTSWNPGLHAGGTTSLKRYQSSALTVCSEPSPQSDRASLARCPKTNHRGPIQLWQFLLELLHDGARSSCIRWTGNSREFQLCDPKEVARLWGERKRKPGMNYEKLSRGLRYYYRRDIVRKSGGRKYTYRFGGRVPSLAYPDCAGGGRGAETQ
In short: as §1

ELF3 = molecular target: T5, ELF3 (Homo sapiens, UniProt P78545 1-371); details: protein: recombinant; tags: N-terminal GST; dsDNA, one strand shown
T5 sequence: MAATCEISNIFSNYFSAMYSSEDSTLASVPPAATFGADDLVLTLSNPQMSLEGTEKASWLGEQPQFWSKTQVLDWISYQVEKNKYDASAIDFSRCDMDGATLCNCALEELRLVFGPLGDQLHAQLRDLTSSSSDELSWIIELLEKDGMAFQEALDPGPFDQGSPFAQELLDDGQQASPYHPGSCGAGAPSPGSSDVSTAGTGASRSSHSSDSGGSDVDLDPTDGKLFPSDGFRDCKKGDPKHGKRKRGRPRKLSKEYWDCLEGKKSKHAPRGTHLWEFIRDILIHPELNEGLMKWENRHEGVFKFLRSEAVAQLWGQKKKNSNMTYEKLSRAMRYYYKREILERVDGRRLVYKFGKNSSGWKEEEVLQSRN
In short: as §1

CRX = CRX (Homo sapiens, UniProt O43186 1-299); details: protein: recombinant; tags: N-terminal GST; dsDNA, one strand shown
In short: as §1

ETV1 = ETV1 (Homo sapiens, UniProt P50549 1-477); details: protein: recombinant; tags: N-terminal GST; dsDNA, one strand shown
In short: as §1

ETV5, sequence (P41161 whole entry): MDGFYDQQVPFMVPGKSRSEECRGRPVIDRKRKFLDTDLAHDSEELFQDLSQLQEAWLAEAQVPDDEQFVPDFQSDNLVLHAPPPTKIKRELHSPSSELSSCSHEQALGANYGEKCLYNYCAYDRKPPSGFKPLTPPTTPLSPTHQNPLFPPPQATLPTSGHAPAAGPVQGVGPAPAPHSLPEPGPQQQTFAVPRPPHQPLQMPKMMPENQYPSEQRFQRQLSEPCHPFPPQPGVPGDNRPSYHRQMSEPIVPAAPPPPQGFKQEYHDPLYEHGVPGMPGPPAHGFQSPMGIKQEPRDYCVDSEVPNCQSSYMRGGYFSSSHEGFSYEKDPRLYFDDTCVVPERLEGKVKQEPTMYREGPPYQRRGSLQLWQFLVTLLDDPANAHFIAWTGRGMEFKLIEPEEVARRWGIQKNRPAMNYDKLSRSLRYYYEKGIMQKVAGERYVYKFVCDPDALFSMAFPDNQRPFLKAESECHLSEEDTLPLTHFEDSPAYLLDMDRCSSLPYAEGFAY
ETV1, sequence (P50549 whole entry): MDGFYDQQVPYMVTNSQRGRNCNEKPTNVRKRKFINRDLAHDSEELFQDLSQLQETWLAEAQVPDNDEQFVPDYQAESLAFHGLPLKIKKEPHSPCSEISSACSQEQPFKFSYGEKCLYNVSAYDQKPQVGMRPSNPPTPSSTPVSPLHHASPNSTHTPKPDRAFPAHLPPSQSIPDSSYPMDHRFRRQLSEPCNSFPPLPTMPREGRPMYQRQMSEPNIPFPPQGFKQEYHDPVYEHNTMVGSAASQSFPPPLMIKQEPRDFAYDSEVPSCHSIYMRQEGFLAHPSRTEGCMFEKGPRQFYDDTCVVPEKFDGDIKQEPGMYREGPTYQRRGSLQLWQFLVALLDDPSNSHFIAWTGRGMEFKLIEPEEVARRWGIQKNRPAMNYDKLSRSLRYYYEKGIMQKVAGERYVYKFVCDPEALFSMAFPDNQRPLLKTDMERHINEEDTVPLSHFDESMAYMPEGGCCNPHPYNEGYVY
HSF1, sequence (Q00613 whole entry): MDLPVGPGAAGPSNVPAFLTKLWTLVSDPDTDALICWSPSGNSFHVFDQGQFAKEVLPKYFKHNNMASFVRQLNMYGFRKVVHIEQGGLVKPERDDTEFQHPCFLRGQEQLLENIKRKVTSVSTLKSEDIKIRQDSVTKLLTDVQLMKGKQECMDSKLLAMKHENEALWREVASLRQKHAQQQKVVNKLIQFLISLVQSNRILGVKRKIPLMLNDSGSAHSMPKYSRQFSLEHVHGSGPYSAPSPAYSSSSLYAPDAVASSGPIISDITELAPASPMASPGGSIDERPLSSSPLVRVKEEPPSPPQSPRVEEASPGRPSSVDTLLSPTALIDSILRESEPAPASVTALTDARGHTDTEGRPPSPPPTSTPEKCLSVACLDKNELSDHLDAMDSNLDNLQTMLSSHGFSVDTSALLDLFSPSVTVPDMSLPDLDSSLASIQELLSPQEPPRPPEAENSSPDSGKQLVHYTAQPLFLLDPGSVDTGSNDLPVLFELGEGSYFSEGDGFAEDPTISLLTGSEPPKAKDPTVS
CRX, sequence (O43186 whole entry): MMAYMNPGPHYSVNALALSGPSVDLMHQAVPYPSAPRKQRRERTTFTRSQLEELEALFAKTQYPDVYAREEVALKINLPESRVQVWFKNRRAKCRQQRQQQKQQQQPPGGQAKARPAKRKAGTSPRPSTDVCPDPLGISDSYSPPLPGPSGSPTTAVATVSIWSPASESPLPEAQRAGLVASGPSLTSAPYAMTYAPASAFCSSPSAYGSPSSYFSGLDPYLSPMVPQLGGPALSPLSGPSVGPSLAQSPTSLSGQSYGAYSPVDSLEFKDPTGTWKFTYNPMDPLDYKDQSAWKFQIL
ELF4, sequence (Q99607 whole entry): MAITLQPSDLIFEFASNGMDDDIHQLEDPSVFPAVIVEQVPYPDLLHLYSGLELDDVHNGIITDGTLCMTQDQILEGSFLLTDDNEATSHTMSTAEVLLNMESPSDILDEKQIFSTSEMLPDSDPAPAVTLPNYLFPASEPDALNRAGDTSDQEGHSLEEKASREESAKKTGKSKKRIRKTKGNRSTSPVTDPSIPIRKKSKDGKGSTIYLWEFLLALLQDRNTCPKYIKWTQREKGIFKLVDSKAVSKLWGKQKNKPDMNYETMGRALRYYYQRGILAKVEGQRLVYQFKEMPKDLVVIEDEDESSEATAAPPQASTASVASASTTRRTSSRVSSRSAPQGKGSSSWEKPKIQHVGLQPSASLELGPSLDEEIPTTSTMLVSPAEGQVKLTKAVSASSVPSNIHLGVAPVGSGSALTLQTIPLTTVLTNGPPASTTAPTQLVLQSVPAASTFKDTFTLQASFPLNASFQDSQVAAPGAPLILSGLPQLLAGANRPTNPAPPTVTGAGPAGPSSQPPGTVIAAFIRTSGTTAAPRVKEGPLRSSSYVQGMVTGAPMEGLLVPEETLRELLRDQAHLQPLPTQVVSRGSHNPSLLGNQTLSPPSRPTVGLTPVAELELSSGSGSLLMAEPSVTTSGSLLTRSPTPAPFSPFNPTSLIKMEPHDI

ATTGAC
binding signal (FEV): 1.18 fold enrichment (6-mer frequency, TF over GST control)
binding signal (ETV5): 1.17 fold enrichment (6-mer frequency, TF over GST control)
binding signal (HSF1): 1.01 fold enrichment (6-mer frequency, TF over GST control)
binding signal (SPIC): 1.11 fold enrichment (6-mer frequency, TF over GST control)
binding signal (ELF4): 1.15 fold enrichment (6-mer frequency, TF over GST control)
binding signal (ELK4): 1.34 fold enrichment (6-mer frequency, TF over GST control)
binding signal (ETV2): 1.38 fold enrichment (6-mer frequency, TF over GST control)
binding signal (ELF3): 1.19 fold enrichment (6-mer frequency, TF over GST control)
binding signal (CRX): 1.11 fold enrichment (6-mer frequency, TF over GST control)
binding signal (ETV1): 1.1 fold enrichment (6-mer frequency, TF over GST control)
